Reference: PMC5540273 (PLoS ONE, 2017)
Like-named read-outs stand apart in the source and are kept apart here.

Columns and labels:
[1] = test system: EPHA2; settings: concentration: 1 μM, replicates: in singlicate; n = 1
[2] = test system: EPHA3; settings: concentration: 1 μM, replicates: in singlicate; n = 1
[3] = test system: EPHA4; settings: concentration: 1 μM, replicates: in singlicate; n = 1
[4] = test system: EPHA5; settings: concentration: 1 μM, replicates: in singlicate; n = 1
[5] = test system: EPHA6; settings: n = 1
[6] = test system: EPHA7; settings: concentration: 1 μM, replicates: in singlicate; n = 1
[7] = test system: EPHA8; settings: concentration: 1 μM, replicates: in singlicate; n = 1
[8] = test system: EPHB1; settings: concentration: 1 μM, replicates: in singlicate; n = 1
[9] = test system: EPHB2; settings: concentration: 1 μM, replicates: in singlicate; n = 1
[10] = test system: EPHB3; settings: concentration: 1 μM, replicates: in singlicate; n = 1
[11] = concentration: 1 μM, replicates: in singlicate
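Further: KINOMEscan kinase panel screen.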

SMILES	%Inh [1]	%Inh [2]	%Inh [3]	%Inh [4]	%Inh [5, 11]	%Inh [6]	%Inh [7]	%Inh [8]	%Inh [9]	%Inh [10]	%Inh ([5]; 1 µM)
COc1ccc(CSc2nnc(-c3ccc4nccn4c3)o2)cc1C(F)(F)F	7%	8%	11%	10%	9%	15%	16%	17%	0%	7%	–
COc1nccc(-c2c(-c3ccc(F)cc3)ncn2CCCN2CCOCC2)n1 [SB-282852]	0%	10%	0%	0%	0%	0%	0%	0%	0%	0%	–
O=C(Nc1n[nH]c2nc(-c3ccco3)c(Br)cc12)C1CCN(Cc2ccccc2)C1.O=C(O)[C@H](O)[C@@H](O)C(=O)O (stereo not drawn) [SB-742034]	0%	16%	1%	6%	0%	7%	0%	7%	17%	11%	–
O=C1NC(=O)C(c2ccc(Cl)cc2)=C1Nc1ccc(O)cc1 [SB-340867]	0%	0%	3%	0%	12%	0%	6%	0%	0%	0%	–
O=C(Nc1n[nH]c2nc(-c3cccs3)c(Br)cc12)C1CC1 [SB-735297]	0%	0%	1%	0%	17%	0%	8%	0%	0%	0%	–
CSc1ccc(-c2nc3n(c2-c2ccncc2)CCC3)cc1 [SKF-105561]	0%	5%	14%	0%	0%	9%	0%	0%	0%	8%	–
Cn1cncc1C(=O)NC1CCN(c2ccnc(Nc3ccc(F)cc3)n2)C1 (stereo not drawn) [GSK1379717]	0%	0%	0%	0%	0%	3%	4%	7%	0%	0%	–
CNCc1ccc2nc(NC(=O)c3ccc(C(C)(C)C)cc3)cn2c1	3%	0%	0%	3%	0%	0%	0%	0%	5%	0%	–
COc1ccc(CSc2nnc(-c3ccc4ncsc4c3)o2)cc1C(F)(F)F	3%	3%	1%	0%	20%	0%	0%	0%	0%	14%	–
CC[C@@H]1CO[C@H](C(=O)Nc2ccccc2)CN1c1cc(-c2ccc3c(N)n[nH]c3c2)nc(NC)n1 [GSK2376236]	21%	13%	6%	0%	9%	2%	9%	8%	14%	16%	–
Nc1ncnc2occ(-c3ccc4c(c3)CCN4C(=O)Cc3cc(F)ccc3F)c12 [GSK2645446]	0%	12%	0%	0%	0%	0%	0%	0%	6%	0%	–
COc1ccc(CSc2nnc(-c3ccc4c(c3)CCO4)o2)cc1	0%	1%	18%	0%	6%	0%	0%	0%	0%	12%	–
Fc1ccc(-c2nc[nH]c2-c2ccncc2)cc1 [SB-217360]	0%	9%	4%	0%	1%	0%	5%	1%	0%	0%	–
CNc1nc(-c2ccc3c(N)n[nH]c3c2)cc(N2C[C@@H](C(=O)Nc3ccccc3)CC[C@H]2C)n1 [GSK2298859]	0%	18%	8%	0%	0%	1%	5%	0%	0%	9%	–
COc1cccc(C2=C(Nc3cc(Cl)c(O)c(Cl)c3)C(=O)NC2=O)c1 [SB-390767]	19%	0%	28%	0%	30%	9%	17%	11%	0%	26%	–
CC(=O)c1cccc(NC(=O)NC2CCN(c3ccnc(Nc4ccc(F)cc4)n3)C2)c1 (stereo not drawn) [GSK1379710]	0%	19%	6%	0%	7%	6%	14%	8%	11%	7%	–
COC(=O)c1cccc(NC(=O)NC2CCN(c3ccnc(Nc4ccc(F)cc4)n3)C2)c1 (stereo not drawn) [GSK1379725]	16%	0%	5%	0%	0%	0%	0%	8%	14%	0%	–
O=c1cc(N2CCOCC2)nc2n(Cc3ccccc3F)ccn12 [GSK2297428]	21%	0%	5%	0%	0%	3%	9%	5%	0%	7%	–
O=C(Nc1n[nH]c2nc(-c3cccs3)c(Br)cc12)C1CCCC1 [SB-743341]	0%	0%	6%	13%	27%	8%	1%	0%	4%	35%	–
Cc1ccc(NC(=O)c2ccc(Cl)cc2)cc1-c1ccc(C(=O)Nc2ccncc2)cc1 [GSK1398467]	9%	81%	11%	0%	0%	4%	18%	19%	7%	8%	–
COc1ccc(Nc2nccc(-c3ccc(NC(=O)c4cc5cc(F)ccc5[nH]4)cc3)n2)cc1 [GSK1229496]	1%	1%	0%	0%	0%	0%	10%	3%	0%	0%	–

SMILES	%Inh [1]	%Inh [2]	%Inh [3]	%Inh [4]	%Inh [5, 11]	%Inh [6]	%Inh [7]	%Inh [8]	%Inh [9]	%Inh [10]	%Inh ([5]; 1 µM)
COc1ccc2cc(-c3nc(-c4ccccc4C(C)C)[nH]c3-c3ccncc3)ccc2c1 [SB-660566]	0%	0%	25%	0%	30%	15%	13%	4%	15%	28%	–
Fc1ccc(-c2nn3cccc(F)c3c2-c2ccncc2)cc1 [GW475620]	12%	2%	15%	13%	38%	0%	4%	8%	0%	31%	–
COC(=O)c1cccc(NC(=O)NC2CCN(c3ccnc(Nc4ccc(OC)cc4)n3)C2)c1 (stereo not drawn) [GSK1379746]	6%	0%	4%	0%	0%	3%	12%	21%	8%	5%	–
CN1c2ccc(-c3ccc(C(N)=O)cc3)cc2-c2[nH]ncc2S1(=O)=O	0%	0%	0%	4%	5%	0%	0%	0%	0%	5%	–
c1ccc(-c2ccnc3[nH]ccc23)cc1 [SB-693578]	0%	0%	12%	0%	0%	18%	26%	13%	0%	4%	–
Cc1ccc(-c2nc(Nc3ccncc3)c3ccccc3n2)s1 [GSK189015]	28%	0%	23%	100%	30%	22%	26%	24%	0%	37%	–
COc1ccc(Nc2nccc(N3CCC(NC(=O)C(C)c4ccc(Cl)cc4)CC3)n2)cc1 (stereo not drawn) [GSK1379812]	7%	5%	0%	0%	0%	0%	9%	34%	71%	1%	–
Cn1cncc1-c1cc2c(Nc3ccc(OCc4ccccc4)cc3)ncnc2cn1 [GW281179]	13%	0%	6%	0%	14%	9%	11%	21%	0%	25%	–
CCCCc1nn2ncccc2c1-c1ccnc(NC2CC2)n1 [GW684374]	0%	0%	0%	0%	0%	0%	9%	13%	0%	0%	–
Cc1nccc(-c2c(-c3ccc(F)cc3)ncn2CCCN2CCOCC2)n1.Cl [SB-282975]	16%	0%	4%	10%	8%	9%	10%	15%	15%	3%	–
Cc1ccc(NC(=O)Nc2ccc(Cl)cc2)cc1-c1ccc(C(=O)Nc2ccncc2)cc1 [GSK1398472]	43%	0%	41%	2%	36%	7%	34%	16%	11%	25%	–
O=C(Nc1n[nH]c2cc(-c3ccsc3)ccc12)C1CC1 [SB-732932]	0%	13%	0%	3%	6%	0%	0%	0%	0%	7%	–
FC(F)(F)c1ccccc1-c1cc(-c2c[nH]nc2-c2ccccn2)ccn1 [GW679396]	0%	0%	2%	0%	0%	6%	17%	24%	7%	2%	–
CC(C)c1ccc(O)cc1Nc1ccnc2ccc(C(F)(F)F)cc12 [GW482059]	0%	0%	19%	0%	20%	0%	3%	9%	0%	13%	–
Fc1ccc(-c2nc3n(c2-c2ccncc2)CCS3)cc1 [GI98581]	12%	0%	0%	10%	19%	4%	11%	9%	15%	19%	–
COc1cccc(CNC(=O)NC2CCN(c3ccnc(Nc4ccc(F)cc4)n3)C2)c1 (stereo not drawn) [GSK1379723]	2%	0%	0%	0%	0%	1%	15%	0%	0%	5%	–
CS(=O)(=O)Cc1ccc(Nc2nccc(-c3c(-c4cccc(NC(=O)C5CCCCC5)c4)nn4ncccc34)n2)cc1 [GSK350559]	51%	16%	14%	0%	–	15%	15%	2%	3%	5%	2%
COC(=O)C(NC(=O)NC1CCN(c2ccnc(Nc3ccc(F)cc3)n2)C1)c1ccccc1 (stereo not drawn) [GSK1379712]	0%	0%	3%	0%	2%	0%	10%	10%	11%	1%	–
CNC(=O)c1ccc(C)c(-n2c(C)cc(OCc3ccc(F)cc3F)c(Br)c2=O)c1	0%	0%	0%	0%	0%	0%	0%	0%	6%	0%	–
Cc1ccc(NC(=O)Nc2ccccc2)cc1-c1ccc(C(=O)Nc2ccncc2)cc1 [GSK1398471]	17%	4%	32%	0%	15%	5%	36%	11%	13%	15%	–
CCn1c(-c2c(N)noc2C)nc2cnccc21 [SB-737856]	15%	0%	29%	7%	21%	14%	33%	12%	0%	26%	–
